FBA Mtb inh: inhibitors of M. tuberculosis fructose-bisphosphate aldolase. purified M. tuberculosis FBA, fluorescence read-out. inhibition, % at 1 µM. 360,000 tested, 2.3% active. AID 588726; in the data active = inhibition above about 27%;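 note: 0% = vehicle and 100% = reference inhibitor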
Target sequence (P9WQA3 whole entry, looked up): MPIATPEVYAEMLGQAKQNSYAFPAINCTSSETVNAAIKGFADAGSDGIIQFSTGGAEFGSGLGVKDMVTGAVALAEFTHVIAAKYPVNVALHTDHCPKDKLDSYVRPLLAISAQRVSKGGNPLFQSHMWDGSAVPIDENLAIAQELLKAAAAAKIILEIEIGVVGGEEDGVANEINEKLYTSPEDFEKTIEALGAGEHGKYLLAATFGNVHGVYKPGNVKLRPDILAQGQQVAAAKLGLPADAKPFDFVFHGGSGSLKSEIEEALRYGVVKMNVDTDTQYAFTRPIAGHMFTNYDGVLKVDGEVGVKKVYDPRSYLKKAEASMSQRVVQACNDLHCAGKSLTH
Mtb bLac sens: beta-lactam sensitization of Mtb H37Rv; M. tuberculosis H37Rv growth with meropenem, percent inhibition; inhibition, % at 25 µM; 330,000 tested, 0.27% active; call rule not given here;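 note: growth measured after seven days incubation then overnight dye step; 0% = bacteria only wells and 100% = bacteria with antibiotic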
UGM FP inh: blocks M. tuberculosis UGM enzyme; purified UGM, fluorescence polarization probe displacement; AID 504406; 320,000 tested, 0.06% active; inhibition, % at 10 µM; P9WIQ1; in the data active = inhibition above about 10%, passing the limit was not always enough
GDH-TPI inh: GDH-TPI coupled enzyme inhibition counter-screen | 360,000 tested, 1.2% active | GDH-TPI coupled enzyme counterscreen, NADH absorbance | AID 588335 | inhibition, % at 4.8 µM; in the data active = inhibition above about 30%;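 note: 0% = DMSO wells and 100% = wells lacking the enzyme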
Rv3671c protease: inhibits the M. tuberculosis serine protease Rv3671c. P9WHR9. 320,000 tested, 0.048% active. inhibition, % at 5.96 µM; in the data active = inhibition above about 38%;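 note: extracellular domain of Rv3671c used as enzyme; 0% = enzyme with DMSO and 100% = no enzyme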
RecA intein inh: inhibitors of M. tuberculosis RecA intein splicing; P9WHJ3; cell-free RecA intein splicing, fluorescence; inhibition, % (test concentration not listed); 290,000 tested, 0.75% active; AID 2221; in the data active = inhibition above about 30%;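 note: 0% = vehicle wells and 100% = reference inhibitor control wells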
* hit, by the source's call. An excerpt weighted towards active compounds, which were near 4% of everything screened.

How did O=c1oc2c(CN3CCN(CCO)CC3)c(O)ccc2cc1-c1ccccn1 do in these assays?
FBA Mtb inh: active; Mtb bLac sens: 6.1; UGM FP inh: -2.8; GDH-TPI inh: 17.5; Rv3671c protease: 10.8; RecA intein inh: inactive

What do the screens show for `COc1ccc(C=C2OC(=O)C(C(C)=O)=C2O)cc1`?
FBA Mtb inh: 14.2; GDH-TPI inh: 59.1*

What do the screens show for `Cc1cc(C(=O)N/N=C/c2ccc([N+](=O)[O-])o2)c(C)o1`?
FBA Mtb inh: 0.8; Mtb bLac sens: 99.8; UGM FP inh: 2.0; GDH-TPI inh: 40.5*; Rv3671c protease: 0.5; RecA intein inh: 8.1

Results for O=C(/C=C/c1ccccc1)Nc1nc(-c2ccncc2)cs1 ?
FBA Mtb inh: 0.0; Mtb bLac sens: 2.3; UGM FP inh: 0.0; GDH-TPI inh: 37.8*; Rv3671c protease: -76.5

What do the screens show for `Cc1c(-c2ccccc2Br)nc2ccccc2c1C(=O)O`?
FBA Mtb inh: -1.7; GDH-TPI inh: -3.5

How did Cc1cc(OCC(=O)NCc2ccc(S(N)(=O)=O)cc2)c2c3c(c(=O)oc2c1)CCC3 do in these assays?
FBA Mtb inh: 40.4*; Mtb bLac sens: 6.7; UGM FP inh: 3.2; GDH-TPI inh: 23.7; Rv3671c protease: 0.4; RecA intein inh: 1.1

Results for Cc1nn(C)c(C)c1/C=C(\C#N)S(=O)(=O)c1ccc(F)cc1 ?
FBA Mtb inh: 2.0; GDH-TPI inh: 32.7*

How did CCOC(=O)c1cnn2c(C)cc(-c3ccc(F)cc3)nc12 do in these assays?
FBA Mtb inh: 60.4*; Mtb bLac sens: -5.0; UGM FP inh: 1.7; GDH-TPI inh: 13.4; Rv3671c protease: -1.2; RecA intein inh: -3.8

Results for CCNC(=S)N/N=C/c1cn(Cc2ccc(F)cc2)c2ccccc12 ?
FBA Mtb inh: -1.4; Mtb bLac sens: 6.1; UGM FP inh: 0.4; GDH-TPI inh: 22.1; Rv3671c protease: 10.0; RecA intein inh: -1.3

How did S=c1[nH]c(-c2ccccc2)cn1/N=C/c1ccccc1Br do in these assays?
FBA Mtb inh: 17.6; Mtb bLac sens: -15.3; UGM FP inh: -1.2; GDH-TPI inh: -0.6; Rv3671c protease: 8.8; RecA intein inh: 2.1

What do the screens show for `Cc1nc(NC(=O)/C=C/c2ccco2)sc1C`?
FBA Mtb inh: 0.3; Mtb bLac sens: -1.5; UGM FP inh: 2.9; GDH-TPI inh: 31.8*; Rv3671c protease: -9.4; RecA intein inh: -0.4

What do the screens show for `COc1ccccc1N1CCN(C(c2cc3ccc(C)cc3[nH]c2=O)c2nnnn2C2CCCC2)CC1` (centres undefined)?
FBA Mtb inh: 4.0; Mtb bLac sens: 2.6; UGM FP inh: 1.1; GDH-TPI inh: 33.9*; Rv3671c protease: 2.1; RecA intein inh: -2.1

Results for O=C(CC1C(=O)NCCN1Cc1ccc(-c2ccccc2)cc1)NCCOc1cccnc1 (centres undefined) ?
FBA Mtb inh: 4.7; Mtb bLac sens: -3.2; UGM FP inh: -0.6; GDH-TPI inh: -6.0; Rv3671c protease: 8.3; RecA intein inh: 0.0

How did O=C(Nc1ccc(N2CCOCC2)cc1)Nc1cnsn1 do in these assays?
FBA Mtb inh: 0.6; Mtb bLac sens: -4.8; UGM FP inh: 1.1; GDH-TPI inh: 1.0; Rv3671c protease: 1.3; RecA intein inh: 0.2

How did CCN(CC)CCNC(=O)c1cn(CC)c2cc(N3CCN(C(=O)c4ccco4)CC3)c(F)cc2c1=O do in these assays?
FBA Mtb inh: 22.2; Mtb bLac sens: -5.8; UGM FP inh: 3.9; GDH-TPI inh: 4.0; Rv3671c protease: 5.6; RecA intein inh: -0.9

What do the screens show for `O=C(Nc1nc2ccc(F)cc2s1)c1ccc(N2CCCC2=O)cc1`?
FBA Mtb inh: 2.3; Mtb bLac sens: -0.6; UGM FP inh: -3.1; GDH-TPI inh: 0.0; Rv3671c protease: 5.4; RecA intein inh: 4.2

Results for CN1CCC(NC(=O)Cc2c(F)cccc2Cl)CC1 ?
FBA Mtb inh: -0.2; Mtb bLac sens: -0.3; UGM FP inh: 0.4; GDH-TPI inh: 7.2; Rv3671c protease: 1.5; RecA intein inh: 1.0

What do the screens show for `CC(CC(=O)Nc1ccc2c(c1)c(=O)n(C)n2Cc1ccc(F)cc1)C(F)(F)F` (centres undefined)?
FBA Mtb inh: 148.1*; GDH-TPI inh: -3.6

What do the screens show for `CCn1cc(/C=C(\NC(=O)c2ccccc2)C(=O)NCCCN2CCOCC2)c2ccccc21`?
FBA Mtb inh: -2.0; Mtb bLac sens: -4.2; UGM FP inh: 2.2; GDH-TPI inh: 39.7*; Rv3671c protease: 4.0; RecA intein inh: -4.6

Results for Cc1cccn2c(=O)c3cc(C(=O)NC4CCCC4)c(=N)n(CC4CCCO4)c3nc12 (centres undefined) ?
FBA Mtb inh: active; Mtb bLac sens: -4.3; UGM FP inh: -1.1; GDH-TPI inh: 8.1; Rv3671c protease: -20.4; RecA intein inh: inactive

What do the screens show for `COc1cc(/C=C/C(=O)Nc2nc3ccc(S(=O)(=O)N(C)C)cc3s2)cc(OC)c1OC`?
FBA Mtb inh: 25.4; Mtb bLac sens: 4.3; UGM FP inh: 0.0; GDH-TPI inh: 47.8*; Rv3671c protease: -19.2; RecA intein inh: -11.5

How did O=c1cc(O)c2ccc(O)cc2o1 do in these assays?
FBA Mtb inh: 17.9; Mtb bLac sens: -1.7; UGM FP inh: -0.5; GDH-TPI inh: 9.8; Rv3671c protease: -8.6; RecA intein inh: -5.5

What do the screens show for `Cn1c(NCc2ccco2)nc2ccccc21`?
FBA Mtb inh: -4.4; Mtb bLac sens: -6.8; UGM FP inh: 0.5; GDH-TPI inh: -3.0; Rv3671c protease: -3.1; RecA intein inh: -2.9

What do the screens show for `O=C(N/N=C/c1ccc([N+](=O)[O-])o1)c1cc(-c2cccc(Br)c2)nc2ccccc12`?
FBA Mtb inh: -2.7; Mtb bLac sens: 99.9; UGM FP inh: -2.2; GDH-TPI inh: 39.2*; Rv3671c protease: -8.7; RecA intein inh: 26.7

Results for Cc1cccc(C(=O)N2CCCC(N3CCN(Cc4ccc5c(c4)OCO5)CC3)C2)n1 (centres undefined) ?
FBA Mtb inh: 3.1; Mtb bLac sens: 3.0; UGM FP inh: 2.5; GDH-TPI inh: 8.6; Rv3671c protease: -0.1; RecA intein inh: -3.3

How did COc1ccccc1N1CCN(C(=O)c2cc3c(s2)-c2ccccc2OC3)CC1 do in these assays?
FBA Mtb inh: 7.6; Mtb bLac sens: 1.1; UGM FP inh: -2.4; GDH-TPI inh: 13.5; Rv3671c protease: 3.8; RecA intein inh: 6.9

What do the screens show for `COc1cc(/C=N/NC(=O)C(=O)NCc2ccco2)cc(Cl)c1O`?
FBA Mtb inh: -2.2; Mtb bLac sens: 28.1; UGM FP inh: 0.2; GDH-TPI inh: 36.4*; Rv3671c protease: -0.1; RecA intein inh: 0.3

Results for COc1ccccc1C(=O)N/N=C(\C)CC(=O)Nc1ccccn1 ?
FBA Mtb inh: 7.9; Mtb bLac sens: -5.7; UGM FP inh: 3.5; GDH-TPI inh: 6.0; Rv3671c protease: 3.8; RecA intein inh: 1.7

What do the screens show for `CCOC(=O)c1cc(NC(=O)c2ccccc2)c(=O)oc1-c1ccccc1`?
FBA Mtb inh: 1.6; Mtb bLac sens: 11.3; UGM FP inh: 0.5; GDH-TPI inh: 33.3*; Rv3671c protease: -9.0; RecA intein inh: -0.7

How did O=C(O)CSCCOc1ccc(OCCSCC(=O)O)cc1 do in these assays?
FBA Mtb inh: 2.5; Mtb bLac sens: -3.3; UGM FP inh: 3.4; GDH-TPI inh: 2.9; Rv3671c protease: 0.6; RecA intein inh: -1.2
